# Reference: PubChem BioAssay AID463173 (ICCB-Longwood Screening Facility, Harvard Medical School, 2010)
# Screen size: about 52,000 compounds; about 4,300 (8.3%) were called active. For the sample, actives were picked, then their nearest neighbours and some compounds at random. A number with no mark means an inactive call. Rule as the data show it: active = survival mostly below about 52% (no sharp cut-off); inactive = mostly above about 56%.
# Tested on: DeltatarO mutant
# Test: growth inhibition of S. aureus wild type versus tarO mutant, primary screen, teichoic acid synthesis inhibitors, RN4220, OD600 (AID 463173)
# Conditions: OD600, 18 h, hits give low values, screened at 18.75 µg/mL (by protocol)
row,SMILES,survival
1,Cc1nnc(N2CCN(c3cccc(C(F)(F)F)c3)CC2)c2c1nnn2Cc1ccccc1,80%
2,CCc1cc(C(=O)Nc2cnn(Cc3ccc(F)cc3)c2)no1,50%
3,CCOC(=O)c1c(NC(=O)c2nc(SC(C)C)ncc2Cl)sc2c1CCCC2,56% (active)
4,O=C1OC(C(=O)Nc2cc(C(F)(F)F)ccc2Cl)Cc2ccccc21 (stereo not given),56% (active)
5,CCOc1ccc(N(CC)C(=O)c2cc3c(=O)oc4ccccc4c3s2)cc1,38% (active)
6,Cc1ccc(CCNC(=O)c2cn(C)c3ccc(S(=O)(=O)N4CCC(C)CC4)cc3c2=O)cc1,72%
7,C=C(C)c1cccc(C(C)(C)NC(=O)N2CCCC2)c1,111%
8,Cn1c(SCC(=O)O)nc2ccccc21,109%
9,CC(C)Cc1nn2c(=O)cc(COC(=O)c3cccc(NS(C)(=O)=O)c3)nc2s1,82%
10,CC1CCN(S(=O)(=O)c2cc3c4c(c2)CC(=O)N4CCC3)CC1,102%
11,Cc1ccc(OCCCCn2nnc3sc4c(c3c2=O)CCCC4)cc1,48% (active)
12,CCc1cc(=O)[nH]c(SCc2nc(-c3cccc(Cl)c3)no2)n1,49%
13,O=C(Nc1noc2ccccc12)c1c(F)cccc1F,87%
14,CCOC(=O)c1ccc(N2C(=O)c3n[nH]c(C)c3C2c2ccc(C(C)C)cc2)cc1 (stereo not given),86%
15,Cc1ccccc1NC(=O)CSCn1nnc2c(=O)[nH]c(Cc3ccc(F)cc3)nc21,55%
16,CCOc1cccc2sc(NC(=O)c3ccc(S(=O)(=O)N4CCCCC4)cc3)nc12,94%
17,CCCn1c(=O)c2sccc2n2c(CCCC(=O)NC3CCCCC3)nnc12,80%
18,COC(=O)c1ccccc1NC(=O)c1ccc2c(Cl)c3c(nc2c1)CCCC3,80%
19,Cc1ccc(C(C)C)c(OCC(=O)N2CCC(c3nc4ccccc4o3)CC2)c1,80%
20,COc1ccc(OC)c(CCNC(=O)CCn2c(=O)c3cccn3c3cccnc32)c1,84%
21,O=C(Nc1ccc2nn(-c3ccccc3)nc2c1)c1ccc(-c2cccc(Cl)c2)o1,105%
22,Cc1ccc(CN2c3ccccc3-c3nc(SCC(=O)Nc4c(C)cc(C)cc4C)ncc3S2(=O)=O)cc1,128%
23,CCc1ccc2[nH]c(=O)c(C(c3nnnn3C(C)(C)C)N3CCc4ccccc43)cc2c1 (stereo not given),96%

row,SMILES,survival
1,CCCOc1ccc(-c2nc3ccc(Br)cc3c(=O)o2)cc1,81%
2,Cc1nc2ccc(S(=O)(=O)NC(C(=O)NCc3ccccc3Cl)C(C)C)cc2s1 (stereo not given),102%
3,CCOC(=O)c1sc2cccc(F)c2c1S(=O)(=O)Nc1ccccc1F,99%
4,CCc1ccccc1N1CC(c2nc3ccccc3n2CCC2CCCCC2)CC1=O (stereo not given),10% (active)
5,C[N+](C)(C)CCNC(=O)c1ccc(/C=N/O)nc1,81%
6,Cc1c(C)n(Cc2ccccc2)c2ccc(C(=O)NCCc3ccccc3Cl)cc12,84%
7,CN(C)c1ccc(CNC(=O)CCCn2ccc3cc(S(=O)(=O)N4CCCC4)ccc32)cc1,8% (active)
8,COc1ccc(S(=O)(=O)c2c(C)c(NS(=O)(=O)c3ccccc3)cc(C)c2O)cc1,67%
9,c1ccc(OCCn2c(COc3ccccc3)nc3ccccc32)cc1,0% (active)
10,Cc1cc(C)c(NC(=O)Cn2nnc(S(=O)(=O)c3ccc(C)c(C)c3)c2N)c(C)c1,96%
11,O=C(NCc1ccccc1)N(Cc1nc2ccccc2c(=O)[nH]1)C1CCCC1,52% (active)
12,Cc1nc2nc(NC(=O)C(C)(C)C)[nH]n2c(=O)c1Cc1ccccc1,112%
13,C=C(C)CSc1nc2sc3c(c2c(=O)n1-c1ccccc1)CC(C(C)C)OC3 (stereo not given),76%
14,Cc1ccc(-c2nn3c(C)nnc3c3ccccc23)cc1S(=O)(=O)NC(C)(C)CO,74%
15,CCOc1ccc2nc(NCCNC(=O)Nc3cccc(Cl)c3)c(C#N)cc2c1,82%
16,O=C(NCCc1csc2nc(-c3cccc(F)c3)nn12)c1ccc(Br)o1,76%
17,COc1ccccc1/C=C/c1nc(C#N)c(NCC(C)C)o1,47% (active)
18,Cc1ccc(-n2nc(C(=O)NC(C)C)c(=O)n(C)c2=O)cc1,78%
19,Cc1ccc(-n2nnc(-c3nsc(NC(=O)c4ccccc4C)n3)c2C)cc1Cl,134%
20,CCN(CC)CCCNC(=O)CCc1c(C)n(CC)c2cc(-c3ccccc3OC)nn2c1=O,92%
21,Cc1ccc(NC(=O)c2c(NC(=O)Cc3ccccc3)sc3c2CCC3)cc1,24% (active)
22,CC(C)c1n[nH]c(=S)n1C,84%
